The campaign covered roughly 330,000 compounds. About 1,900 (0.58%) were called active. Not shown: some 4% with an inconclusive outcome. No stated cut-off is given here; in the data, inconclusive means inhibition above about 70% without an active follow-up result; inactive means below that. A selection follows. Results with a measured potency or affinity are listed apart.

The nature of the assay: M. tuberculosis growth inhibition, HTS (AID 449762).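 Further: bacterial growth assessed after seven days of incubation.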 As to conditions: M. tuberculosis H37Rv growth inhibition, 7H9 media; at 25 µM; active compounds read high.
As for `CCOc1ccc(CC2S/C(=N/c3ccccn3)NC2=O)cc1` (configuration not stated), the inhibition is -1.03% (inactive).

As for `Nc1ccc(CC2SC(=O)NC2=O)cc1` (configuration not stated), the inhibition was -2.9% (inactive).

Take `CCc1c(C(=O)Nc2ccc(OC)cc2)[nH]c(C)c1C(C)=O`: the inhibition was 0.65% (inactive).

With `O=S(=O)(Nc1ncccn1)c1ccc(Cl)cc1`, the inhibition is -3.71% (inactive).

`CCCC(=O)Nc1nc2nc(-c3ccccc3)cc(=O)n2[nH]1`: the inhibition is -6.79% (inactive).

Turning to `CCC(=O)Nc1nc2nc(-c3ccccc3)cc(=O)n2[nH]1`, the inhibition is -4.67% (inactive).

As for `Clc1cccc(Cl)c1COc1ccncc1`, the inhibition is -7.66% (inactive).

For the compound `O=C(CNC(=O)c1ccccc1Cl)OC1CCOC1=O` (configuration not stated), the inhibition is 0.14% (inactive).

As to `CC(=O)c1cccc(NC(=S)NC2CC2)c1`, the inhibition is -5.17% (inactive).

Turning to `CC(=O)c1cccc(NC(=S)NC2CCCCC2)c1`, the inhibition is 0.31% (inactive).

On to `O=C(Nc1ccc2nsnc2c1)C1CC1`, for which the inhibition was 0.63% (inactive).

On to `S=C(Nc1ccc2nsnc2c1)NC1CCCCC1`, for which the inhibition is -5.66% (inactive).

As for `CCc1c(C)sc(NC(=O)c2cc(-c3cc(OC)ccc3OC)on2)c1C#N`, the inhibition is 9.02% (inactive).

On to `CCCCCCCCNC(CO)(CO)CO`, for which the inhibition was -13.8% (inactive).

For the compound `O=C(C1=C[C@H](c2ccc(Br)cc2)C[C@H](OCCCCO)O1)N1CCOCC1`, the inhibition was 8.9% (inactive).

`CCn1cc(CNC(=O)C2CCC(=O)N(C3CCCCCC3)C2)cn1` (configuration not stated): the inhibition is -6.38% (inactive).

Turning to `COC(=O)C1=NNC(C(=O)c2ccco2)C1c1ccccc1` (configuration not stated), the inhibition was 4.3% (inactive).

`CCOC(=O)c1ccccc1NC(=O)COC(=O)C1CCCC1`: the inhibition was 27.5% (inactive).

For `CC[C@H](C)[C@@H](CNC)NC[C@@H](Cc1ccc(O)cc1)NCC(C)(C)C`, the inhibition is -12.2% (inactive).

In the case of `CC[C@@H](C)[C@H](CN[C@H](CNC)[C@@H](C)O)NCCc1ccc(OC)cc1`, the inhibition was 0.9% (inactive).

For `CCCCN(CC)C(=O)CSc1nc2ccccc2c(=O)n1CC1COc2ccccc2O1` (configuration not stated), the inhibition was 15% (inactive).

For `O=C(NCc1cccc(Cl)c1)c1cc(=O)[nH]c2ccccc12`, the inhibition is -6.18% (inactive).

Take `COC(=O)CN(C#N)c1nc(OC)nc(N(C)C)n1`: the inhibition was 9.53% (inactive).

On to `CCOC(=O)CN(C#N)c1nc(C)cc(C)n1`, for which the inhibition is -0.56% (inactive).

In the case of `O=C(COC(=O)c1ccccc1)Nc1cc(S(=O)(=O)N2CCCCCC2)ccc1Cl`, the inhibition was -13% (inactive).

On to `CCN1C(=O)[C@@H]2[C@@H](c3ccc(-c4ccc(C(C)=O)cc4)c(OC)c3)N3CCC[C@@]3(C(=O)OC)[C@@H]2C1=O`, for which the inhibition was 18.4% (inactive).

On to `CC(=O)C[C@H](O)CC(=O)[C@H]1OC(=O)CCCCCCc2ccccc21`, for which the inhibition was 4.94% (inactive).

Turning to `CC1(C)CC(=O)C2=C(C1)Nc1ccccc1[S@]2=O`, the inhibition was 1.12% (inactive).

Take `COc1ccc(C2=NCCc3cc(OC)c(OC)cc32)cc1OC`: the inhibition was 4.26% (inactive).

Take `OCC1(Cc2ccccc2Cl)CCN(C/C=C/c2ccccc2)CC1`: the inhibition was 2.72% (inactive).

Consider `COc1ccc(CC2(CO)CCN(C/C=C/c3ccccc3OC)CC2)cc1`, for which the inhibition is 50.6% (inactive).

In the case of `Cc1ccc(-n2nc(CC#N)c(C#N)c2N)cc1Cl`, the inhibition was -3.34% (inactive).

`O=Nc1c(O)[nH]c2ccc(F)cc12`: the inhibition was -7.36% (inactive).

Regarding `Cc1ccc2[nH]c(O)c(N=O)c2c1`, the inhibition is -3.5% (inactive).

As for `O=C(CSc1cccc[n+]1[O-])Nc1cccc(Oc2ccccc2)c1`, the inhibition was 2.29% (inactive).

For the compound `O=C(C1CC(=O)N(c2ccc3c(c2)OCCO3)C1)N1CCN(Cc2ccccc2F)CC1` (configuration not stated), the inhibition was -2.42% (inactive).

As for `COc1cccc2sc3ccc(C#Cc4ccc(N)cc4)cc3c(=O)c12`, the inhibition was 39.9% (inactive).

For the compound `COc1cccc2sc3ccc(C#CC4(O)CCCCC4)cc3c(=O)c12`, the inhibition was 47.6% (inactive).

On to `COc1ccc(S(=O)(=O)Cc2ccc(C(=O)N3CCN(C4CCCCC4)CC3)o2)cc1`, for which the inhibition was -3.99% (inactive).

On to `COc1ccc(NC(=O)c2ccc(CNc3c(NC4CCCCC4)c(=O)c3=O)cc2)c(OC)c1`, for which the inhibition was -5.88% (inactive).

In the case of `CCOc1ccccc1NC(=O)c1ccccc1N(C)S(C)(=O)=O`, the inhibition was -4.2% (inactive).

Turning to `COc1ccc(C2C(C#N)=C(N)N(N(C)C)C3=C2C(=O)CC(C)(C)C3)cc1OC` (configuration not stated), the inhibition is 7.78% (inactive).

Take `COc1ccc(C2C(C#N)=C(N)N(Nc3ccccc3)C3=C2C(=O)CC(C)(C)C3)cc1C` (configuration not stated): the inhibition is -5.96% (inactive).

With `CSc1ccccc1OCc1cc(C(=O)NC(C)CCn2cccn2)no1` (configuration not stated), the inhibition was -15.6% (inactive).

As to `Cc1cc(C)n(C(=O)c2ccc([N+](=O)[O-])cc2Cl)n1`, the inhibition is 5.54% (inactive).

Regarding `Cc1cc(C)n(C(=O)c2ccc([N+](=O)[O-])cc2N)n1`, the inhibition is -4% (inactive).

As for `Cc1nc([N+](=O)[O-])cn1CC(=O)c1ccc(Br)cc1`, the inhibition was 4.4% (inactive).

As to `CC(C)C(=O)c1cn(CC(=O)NCc2ccc3c(c2)OCO3)c2ccccc12`, the inhibition was -5.3% (inactive).

Take `CS(=O)(=O)n1nc(-c2cccnc2)nc1NCc1ccccc1`: the inhibition is 0.47% (inactive).

As to `CC(=O)n1nc(-c2ccccc2)nc1NCc1ccc(N(C)C)cc1`, the inhibition was 0.39% (inactive).

Take `CCN(CC)CC(=O)NCC1(c2ccccc2)CCCC1`: the inhibition is -3.12% (inactive).

For `O=C(O)C1C2C=CC(C2)C1C(=O)Nc1ccc(C(=O)N2CCCCC2)cc1` (configuration not stated), the inhibition is 1.87% (inactive).

Consider `CCOC(=O)C(=O)N=Nc1c(O)n(C)c2ccccc12`, for which the inhibition was 1.87% (inactive).

With `COc1cccc(N=Nc2c(=O)[nH]n3c(C)cc(C)nc23)c1`, the inhibition was 0.98% (inactive).

As to `Cc1cc(C)n2[nH]c(=O)c(N=Nc3ccccc3)c2n1`, the inhibition was 4.19% (inactive).

As to `COc1ccc(/C=C/C(=O)c2oc3ccc(F)cc3c2C)cc1`, the inhibition is 10.9% (inactive).

With `Cc1c(C(=O)N2CCN(C(=O)c3ccccc3)CC2)oc2ccc(F)cc12`, the inhibition is -0.86% (inactive).

Regarding `CC(=O)c1ccc(OCC(=O)Nc2cccc(S(=O)(=O)N3CCCC3)c2)cc1`, the inhibition was -6.55% (inactive).

With `O=C(COC(=O)c1cccs1)NCc1ccco1`, the inhibition is -0.65% (inactive).

For `COc1cc(NC(=O)c2cccs2)c(C(=O)OCC(=O)NCc2ccccc2)cc1OC`, the inhibition is -0.2% (inactive).

`COc1ccc(COC(=O)c2ccc3c(=O)n4c(nc3c2)CCC4)cc1F`: the inhibition is 3.8% (inactive).

For the compound `COc1cccc(CN(C)C(=O)c2ccc3c(=O)n4c(nc3c2)CCC4)c1OC`, the inhibition was 1.09% (inactive).

`C[C@H](NC(=O)C1CCN(S(=O)(=O)c2ccccc2)CC1)C(=O)NCc1ccc(Cl)cc1Cl`: the inhibition is -1.33% (inactive).

In the case of `O/C(=C\Sc1nnc(Cc2ccccc2)o1)c1ccc(Br)cc1`, the inhibition was 8.01% (inactive).

`O/C(=C\Sc1nnc(Cc2ccccc2)o1)c1ccc(F)cc1`: the inhibition was 7.63% (inactive).

For `CCC(C)(C)NC(=O)C(c1ccncc1)N(C(=O)c1sc(C)nc1C)c1ccc(C)cc1` (configuration not stated), the inhibition is 3.84% (inactive).

Take `COc1cc(/C=N\NC(=O)c2ccc(Cl)cc2)ccc1Oc1ccc([N+](=O)[O-])cn1`: the inhibition is -6.52% (inactive).

For the compound `Cc1nc2ccccc2n1CCc1ccccc1`, the inhibition is -2.95% (inactive).

For `Cc1cccc(-n2c(N)c(-c3nc4ccccc4n3C)c3nc4ccccc4nc32)c1`, the inhibition was 1.57% (inactive).

In the case of `CNC(=O)CS(=O)(=O)CC(=O)Nc1cc(OC(C)C)c(Cl)cc1Cl`, the inhibition was -5.55% (inactive).

Consider `O=C(OC(C(=O)Nc1ccc(Cl)c(C(F)(F)F)c1)c1ccccc1)C1=COCCO1` (configuration not stated), for which the inhibition is 45.5% (inactive).

Take `COC(=O)CCC(=O)Nc1nccs1`: the inhibition is 5.49% (inactive).

On to `O=C(Cc1ccccc1)Nc1nccs1`, for which the inhibition was -6.19% (inactive).

As for `CCn1c(SCC(=O)Nc2nc(C)c(C)s2)nnc1-c1cccnc1`, the inhibition was -1.86% (inactive).

Take `CC1=NC(C(F)(F)F)(C(F)(F)F)C(C#N)=C(C)N1`: the inhibition is -4.27% (inactive).

With `C=CCn1cccc(C(=O)Nc2ccc(SC)cc2)c1=O`, the inhibition is -0.65% (inactive).

Turning to `O=C(c1cccc(Cl)c1)c1nn(-c2ccccc2)c(=O)cc1C(F)(F)F`, the inhibition was -1.58% (inactive).

For the compound `O=C(c1ccccc1)c1nn(-c2ccccc2)c(=O)cc1C(F)(F)F`, the inhibition is 13.9% (inactive).

`CCCCNC(=O)c1c(C)cc(=O)oc1C`: the inhibition is -6.73% (inactive).

As for `Clc1cccc(Cl)c1C1Nc2cccc3cccc(c23)N1`, the inhibition was 14.4% (inactive).

As for `Oc1ccccc1C1Nc2cccc3cccc(c23)N1`, the inhibition was 6.02% (inactive).

For the compound `O=C(CSc1nnnn1-c1ccc(F)cc1F)Nc1ccccc1F`, the inhibition was -0.25% (inactive).

For the compound `CC(=O)NC1=NN(C(C)=O)C(c2ccc(F)cc2)S1` (configuration not stated), the inhibition was -2.18% (inactive).

In the case of `Cc1cc(=O)oc(C)c1C(=O)NCc1cccnc1`, the inhibition was -7.02% (inactive).

As to `Cc1onc(-c2ccccc2)c1C(=O)NCc1cccnc1`, the inhibition is -1.76% (inactive).

With `COc1ccc(-c2cc(C(=O)N/N=C(\C)c3cccnc3)c3cc(C)ccc3n2)cc1OC`, the inhibition is -3% (inactive).

On to `CCc1nnc(NC(=O)c2ccc(S(=O)(=O)N3CCCC3)cc2)s1`, for which the inhibition was -0.36% (inactive).

`[O-][n+]1ccccc1SCc1ccccc1`: the inhibition is -3.14% (inactive).

For `CN(C(=O)CSc1cccc[n+]1[O-])c1ccccc1`, the inhibition was -7.05% (inactive).

Consider `O=C(O)CSc1cccc[n+]1[O-]`, for which the inhibition was -0.1% (inactive).

As for `O=C(CSc1cccc[n+]1[O-])N1CCCCCC1`, the inhibition is -7.02% (inactive).

In the case of `CN(C(=O)CS(=O)(=O)c1cn(CC(=O)N2CCCCC2)c2ccccc12)c1ccccc1`, the inhibition was -2.32% (inactive).

With `O=C(O)C1(P(=O)(c2ccccc2)c2ccccc2)CCCC1`, the inhibition was 0.37% (inactive).

In the case of `CN(C)CCCNC(=S)N(CCCO)Cc1cc2cc3c(cc2[nH]c1=O)OCO3`, the inhibition was 4.05% (inactive).

`COc1ccc(C(CCN2CCN(c3ccccc3)CC2)c2c(OC)cc(OC)c3c(-c4ccccc4)cc(=O)oc23)cc1` (configuration not stated): the inhibition is -5.41% (inactive).

As for `COc1cc(C(CCN2CCCC2)c2c(OC)cc(OC)c3c(-c4ccccc4)cc(=O)oc23)cc(OC)c1OC` (configuration not stated), the inhibition is 56.2% (inactive).

For the compound `COc1ccc(N2C(=O)NC(NS(=O)(=O)c3ccccc3)(C(F)(F)F)C2=O)cc1` (configuration not stated), the inhibition was -5.61% (inactive).

Source of the values: PubChem BioAssay AID449762 (Southern Research Specialized Biocontainment Screening …, 2010).
